Among the data in ChEMBL document CHEMBL4513216, “Probing the Open Global Health Chemical Diversity Library for Multistage-Active Starting Points for Next-Generation Antimalarials” (ACS Infect Dis, 2020) are INHIBITION values, retold here.

Among all 69,000 compounds or so, about 8,600 (12%) showed an effect of 50% or more. This is one part of a sample in which strong results are shown more often than they occur.

In this assay the test system is Plasmodium berghei. Put plainly: Screen against P. berghei liver stage (PbLuc), transformed with Luciferase, at 10uM. Format: functional, HepG2. To be noted: tested at 10 uM.
On to `O=S(=O)(C1CC1)N1CC[C@@H]2[C@@H]1CCN2Cc1cccs1`, for which the INHIBITION is 33%.
In the case of `CCOc1ccc(C(=O)Nc2c(C)nc3scc(C)n3c2=O)cc1`, the INHIBITION was 5.58%.
Under `COc1ccccc1NC(=O)NCCCC(=O)Nc1cn[nH]c1` stands -12.1%; under `COc1ncccc1NC(=O)N1CCC(CNC(C)=O)CC1`, 7.9%.
`O=C(NC[C@H]1OC[C@@H](NC2CCNCC2)[C@@H]1O)C1CCCC1`: the INHIBITION is listed as 24.5%.
Under `CCC(C)(C)NC(=O)CN1C=Nc2ccccc2S1(=O)=O` stands 19.6%; under `CCCC(=O)N1CCCCC1C(=O)Nc1ccc(-c2nnc[nH]2)cc1` (stereo unspecified), 16.8%; under `Cc1cc(C)cc(OCCN(C)Cc2cscn2)c1`, 28.1%.
To `Cc1nc(NC(=O)NCc2nc3cccc(C)c3n2C)oc1C` belongs 38.6%.
To `Cc1ccc(C(=O)N2CCC3(CC2)c2ccccc2[C@@H](N)[C@@H]3O)cc1F` belongs 35.1%.
On to `COCc1ccc(CN2CCC(O)(Cn3ccc4ncccc43)CC2)o1`, for which the INHIBITION is given as 38.7%.
As for `CCCN(CCC)C(=O)CN(C)Cc1cnc(C)s1`, the INHIBITION is 23.2%.
To `CN(C)c1ccc(CNC(=O)NCCc2cccs2)cn1` belongs -11.9%; to `O=C(Cc1ccsc1)N1CCC(O)(CN2CCc3ccccc3C2)C1` (stereo unspecified), 30.8%; to `Cc1nc(C2CCN(C(=O)COC(C)C)CC2)cc(N2CCOCC2)n1`, 3.96%.
Under `CS(=O)(=O)N1CCCC(Cc2cncc(Br)c2)CC1` (stereo unspecified) stands 29.3%; under `CNC(=O)c1nnc2ccc(N3CCOCC3)cc2n1`, -12.2%.
As to `CN(C)C(=O)CN1CCC2(CCCN(Cc3ccsc3)C2)C1=O` (stereo unspecified), the INHIBITION is listed as 18.6%.
For `COc1ccccc1OCc1cc(C(=O)NC[C@@H]2CCCN2)n[nH]1`, the INHIBITION was determined as 82.9%.
Regarding `CCCS(=O)(=O)N1CCC2(CC1)CCn1c(-c3cnn(C)c3)cnc12`, the INHIBITION worked out at 85.4%.
Under `CN1C(=O)CC(C(=O)O)C12CCN(c1ccc3c(n1)CCCC3)CC2` (stereo unspecified) stands -11.7%; under `Cc1cc(Oc2ccccc2)nc(C2CCN(CCO)CC2)n1`, 24.15%.
Under `O=C(COc1coc(CN2CCCC2)cc1=O)Nc1cc(Cl)ccc1Cl` stands -12.5%; under `CC(=O)Nc1cccc(C(C)NCC2CCS(=O)(=O)CC2)c1` (stereo unspecified), 25.8%.
Under `CN1CCN(Cc2cn3c(n2)CN(C(=O)c2ccccn2)CC3)CC1` stands 25.1%; under `Cc1cnn(CCNCC(O)c2cccc(Br)c2)c1` (stereo unspecified), 16.8%; under `Cc1ncoc1C(=O)N1CCOC(CC2CCCCC2)C1` (stereo unspecified), 24.7%.
As to `CCS(=O)(=O)N1CCC(C(=O)NC(Cc2ccsc2)c2nccs2)CC1` (stereo unspecified), the INHIBITION came out at 59%.
Regarding `Cc1ccccc1N1CCCN(C(=O)c2cn(C)c3ccccc23)CC1`, the INHIBITION is reported as -2.13%.
To `Cc1cnc(CN2C[C@H]3CC(Oc4ccccc4)C[C@H]3C2)cn1` (stereo partly specified) belongs 30.4%; to `Cn1ccc2c(C(=O)NCCCS(C)(=O)=O)cccc21`, 9.16%.
As for `CN(C)S(=O)(=O)N1C[C@H]2CCC[C@@]2(COCC2CC2)C1`, the INHIBITION is 63%.
As to `COc1ccc(CN2CCO[C@H]3[C@H](OCc4ccncc4)CC[C@@H]32)cc1`, the INHIBITION was found to be 90.1%.
For the compound `CSC(C)C(=O)N(C)CC(=O)Nc1ccc(Br)cn1` (stereo unspecified), the INHIBITION was found to be -17.6%.
Under `CO[C@@H]1CO[C@@]2(CCCN(C(=O)C3CC=CC3)C2)C1` stands 53%; under `O=C([C@H]1COC[C@H]2CN(C3CCOCC3)C[C@H]21)N1CCCO1`, -1.83%.
Consider `Cn1ncc2c(=O)[nH]c(CN3CCc4sccc4C3)nc21`, for which the INHIBITION is 13.3%.
As to `CC1(C)CN=C(N2CCN(CC3CCCCO3)CC2)S1` (stereo unspecified), the INHIBITION was 27.6%.
To `CC(C)NC(=O)C(c1ccccc1)N1CCn2c(nnc2C2CC2)C1` (stereo unspecified) belongs 50.4%; to `CC(=O)N1CCCC2(CN(Cc3ccc(F)cc3)CCO2)C1` (stereo unspecified), -0.813%.
As for `CO[C@H]1CC[C@H]2[C@H]1OCCN2C(=O)CC1=CCCCC1`, the INHIBITION turned out to be 32.5%.
As to `O=S(=O)(c1ccccc1F)N1CCCC(c2nccs2)C1` (stereo unspecified), the INHIBITION is listed as 61.7%.
Under `COc1cnc(N2CC(N3CCOCC3)C2)nc1-c1ccnn1C` stands 41%; under `CCC[C@H]1CN(Cc2ccc(N(C)C)nc2)C[C@@H]1NS(=O)(=O)CC`, 46.6%; under `Cn1nccc1C(=O)Nc1cc(C(F)(F)F)c[nH]c1=O`, 17.68%.
Under `Cc1cc2ccncc2n1CC1(O)CCN(C(=O)c2ccncc2)CC1` stands 7.19%; under `COCCN1CC[C@]2(CN(Cc3ccccn3)C[C@H]2C)C1=O`, -2.03%; under `CCc1nc(CN2CCCN(Cc3nnc(C4CC4)o3)CC2)no1`, 37.9%.
Under `CC1(C)CNC(=O)c2nc(CCN3CCCCC3CO)[nH]c2C1` (stereo unspecified) stands 24.4%; under `NC(=O)CN1CCCN(C(=O)Cc2ccc(Br)cc2)CC1`, 54.4%; under `O=C(Cn1nnn(-c2cccs2)c1=O)N(CC1CCOC1)C1CC1` (stereo unspecified), 51.7%.
Turning to `c1ccc(C2CCCN(Cc3cc4n(n3)CCNC4)CC2)cc1` (stereo unspecified), the INHIBITION is given as 18.4%.
Consider `CNC(=O)CCNC(=O)Nc1cccc(Cl)c1SC(F)F`, for which the INHIBITION is 60.3%.
Under `Cc1ccc(OCCN(C)Cc2cscn2)cc1` stands -23.8%.
To `COCC(=O)N1CC[C@@H](N2CCN(C)CC2)[C@@H]1Cc1ccccc1` belongs 41.6%.
To `Cc1csc(CNCC(C)c2nc3ccccc3o2)n1` (stereo unspecified) belongs 48.3%.
In the case of `CC(NC(=O)NCCCN(C(C)C)S(C)(=O)=O)c1ccncc1` (stereo unspecified), the INHIBITION is -11.4%.
To `Cc1cc(N2CCC(Cc3ccccc3)CC2)nc(-c2ccncc2)n1` belongs 71.3%.
For `COc1ccnc(CNc2nc(C)nc3ccsc23)c1`, the INHIBITION turned out to be 76.9%.
Under `Cc1occc1C(=O)N1C[C@H]2CCCC(OCc3cccnc3)[C@H]2C1` (stereo partly specified) stands 30.3%; under `CCC(CO)n1cnc2scc(C)c2c1=O` (stereo unspecified), 1.19%.
In the case of `O=C(NC1CCCCC1)c1nnc2ccc(N3CCOCC3)cc2n1`, the INHIBITION was found to be -64.4%.
For `O=C(O)CSc1nnc(-c2cn[nH]c2)n1-c1ccccc1Cl`, the INHIBITION is recorded as 9.87%.
Under `C[C@@H]1CN(CC(C)(C)N2CCOCC2)C[C@@]1(O)C1CC1` stands 54.5%; under `CNc1cccc(C2CCCN(C(=O)c3cscn3)C2)n1` (stereo unspecified), 51.5%; under `CCS(=O)(=O)N1CCC2(CC1)CC[C@@]1(C(=O)N(C)C)CN(C)C[C@@H]21`, -10.5%.
